# Structures can show the parent of a compound that is named as a salt.
# Test system: Salmonella enterica typhimurium
# Assay: growth AUC normalised to DMSO control (fraction of control); higher = less growth inhibition, active = hit call of the paper
# Details: 20 µM;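 active = AUC significantly below DMSO controls by Student t-fit with adjusted P under 0.01; inactive = not significantly reduced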
# In short: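 Pathogens were passaged twice under anaerobic conditions, then inoculated into pre-reduced mGAM plates at a starting OD578 of 0.01, with compound at 20 μM and 1% DMSO, and sealed with breathable membranes. For Haemophilus parainfluenzae, the medium was supplemented with hemin and NAD. OD578 was read every hour for 24 h in three biological replicates. Growth-curve AUC was calculated by the trapezoidal rule up to the exponential-to-stationary transition and normalised to DMSO controls on the same plate.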
row,Structure (SMILES),growth AUC normalised to DMSO control
1,O=C(NCC(O)CO)c1c(I)c(C(=O)NCC(O)CO)c(I)c(N(CCO)C(=O)CO)c1I (stereo not given) [Ioversol],1.01 (inactive)
2,CC(=O)CCCCn1c(=O)c2c(ncn2C)n(C)c1=O [Pentoxifylline],1 (inactive)
3,COC(=O)Nc1nc2cc(C(=O)c3ccc(F)cc3)ccc2[nH]1 [Flubendazol],1.02 (inactive)
4,CC(=O)N(CC(O)CO)c1c(I)c(C(=O)NCC(O)CO)c(I)c(C(=O)NCC(O)CO)c1I (stereo not given) [Iohexol],0.997 (inactive)
5,O=C(Nc1cccc2c(=O)cc(-c3nnn[nH]3)oc12)c1ccc(OCCCCc2ccccc2)cc1 [Pranlukast],1.01 (inactive)
6,Cc1cccc(C)c1NC(=O)C1CCCCN1C (stereo not given) [Mepivacaine hydrochloride],1.01 (inactive)
7,CCn1cc(C(=O)O)c(=O)c2cnc(N3CCCC3)nc21 [Piromidic acid],0.996 (inactive)
8,C[C@H](CCC(=O)O)[C@H]1CC[C@H]2[C@@H]3CC[C@@H]4C[C@H](O)CC[C@]4(C)[C@H]3CC[C@]12C [Lithocholic acid],1.01 (inactive)
9,CS(=O)(=O)c1ccc([C@@H](O)[C@@H](CO)NC(=O)C(Cl)Cl)cc1 [Thiamphenicol],0.408 (active)
10,COC(=O)C1=C(C)NC(C)=C(C(=O)OC(C)C)C1c1cccc2nonc12 (stereo not given) [Isradipine],1.01 (inactive)
11,NS(=O)(=O)c1cc2c(cc1C(F)(F)F)NCNS2(=O)=O [Hydroflumethiazide],1.01 (inactive)
12,CN(C)CCN(Cc1cccs1)c1ccccn1 [Methapyrilene hydrochloride],0.977 (inactive)
13,C[C@]12CC[C@@H]3c4ccc(OS(=O)(=O)O)cc4CC[C@H]3[C@@H]1CCC2=O [Estropipate piperazine salt],0.985 (inactive)
14,CN(CCCCCCCCCCN(C)C(=O)Oc1cccc([N+](C)(C)C)c1)C(=O)Oc1cccc([N+](C)(C)C)c1 [Demecarium bromide],0.99 (inactive)
15,O=C(OCC(O)CO)c1ccccc1Nc1ccnc2cc(Cl)ccc12 (stereo not given) [Glafenine hydrochloride],0.981 (inactive)
16,NC(=O)c1cnccn1 [Pyrazinamide],0.99 (inactive)
17,COCCOC(=O)C1=C(C)NC(C)=C(C(=O)OC(C)C)C1c1cccc([N+](=O)[O-])c1 (stereo not given) [Nimodipine],0.984 (inactive)
18,Cn1c(=O)c2c(ncn2CCO)n(C)c1=O [Etofylline],0.998 (inactive)
19,CCN(CCCc1ccccc1)CCCc1ccccc1 [Alverine citrate salt],0.985 (inactive)
20,N=C(N)NC(=O)c1nc(Cl)c(N)nc1N [Amiloride hydrochloride dihydrate],1.01 (inactive)

row,Structure (SMILES),growth AUC normalised to DMSO control
1,CC(=C(CCO)SSCC1CCCO1)N(C=O)Cc1cnc(C)nc1N (stereo in doubt) [Fursultiamine hydrochloride],1.01 (inactive)
2,CC(=O)N[C@@H](CC(C)C)C(=O)O [N-Acetyl-L-leucine],1.04 (inactive)
3,OCCN1CCN(CCCN2c3ccccc3C=Cc3ccccc32)CC1 [Opipramol dihydrochloride],0.981 (inactive)
4,CC1(C)[C@@H](OC(=O)CCC(=O)O)CC[C@]2(C)[C@H]3C(=O)C=C4[C@@H]5C[C@@](C)(C(=O)O)CC[C@]5(C)CC[C@@]4(C)[C@]3(C)CC[C@@H]12 [Carbenoxolone disodium salt],0.992 (inactive)
5,CC(=O)O[C@]1(C(C)=O)CC[C@H]2[C@@H]3C=C(C)C4=CC(=O)CC[C@@H]4[C@H]3CC[C@@]21C [Nomegestrol acetate],0.991 (inactive)
6,Cc1ccccc1N1C(=O)c2cc(S(N)(=O)=O)c(Cl)cc2NC1C (stereo not given) [Metolazone],0.994 (inactive)
7,CCCOc1ccc(C(=O)OCCN(CC)CC)cc1N [Proparacaine hydrochloride],1 (inactive)
8,CN(N=O)C(=O)N[C@H]1C(O)O[C@H](CO)[C@@H](O)[C@@H]1O (mixture of isomers) [Streptozotocin],0.659 (active)
9,CC(C[N+](C)(C)C)OC(N)=O (stereo not given) [Bethanechol chloride],1 (inactive)
10,CN(C)CCOC(c1ccccc1)c1ccccc1.Cn1c(=O)c2[nH]c(Cl)nc2n(C)c1=O [Dimenhydrinate],0.975 (inactive)
11,CC(=O)OCC(=O)[C@@]12N=C(C)O[C@@H]1C[C@H]1[C@@H]3CCC4=CC(=O)C=C[C@]4(C)[C@H]3[C@@H](O)C[C@@]12C [Deflazacort],0.977 (inactive)
12,C[C@H](CCC(=O)O)[C@H]1CC[C@H]2[C@@H]3[C@@H](O)C[C@@H]4C[C@H](O)CC[C@]4(C)[C@H]3CC[C@]12C [Urosiol],0.971 (inactive)
13,CCc1c2c(nc3ccc(OC(=O)N4CCC(N5CCCCC5)CC4)cc13)-c1cc3c(c(=O)n1C2)COC(=O)[C@]3(O)CC [Irinotecan hydrochloride trihydrate],0.999 (inactive)
14,Cc1ccc(S(=O)(=O)NC(=O)NN2CC3CCCC3C2)cc1 (stereo not given) [Gliclazide],1.02 (inactive)
15,CC(C(=O)O)c1ccc2c(c1)Cc1cccnc1O2 (stereo not given) [Pranoprofen],0.999 (inactive)
16,CC(=O)OCC(=O)[C@@]1(OC(C)=O)[C@@H](C)C[C@H]2[C@@H]3C[C@H](F)C4=CC(=O)C=C[C@]4(C)[C@@]3(F)[C@@H](O)C[C@@]21C [Diflorasone Diacetate],1 (inactive)
17,COc1ccc2c3c1O[C@H]1C[C@@H](O)C=C[C@@]31CCN(C)C2 [Galanthamine hydrobromide],0.995 (inactive)
18,CCN1CCCC1CNC(=O)c1cc(S(N)(=O)=O)ccc1OC (stereo not given) [Sulpiride],0.99 (inactive)
19,NS(=O)(=O)c1cc2c(cc1Cl)NC(CC1CCCC1)NS2(=O)=O (stereo not given) [Cyclopenthiazide],1 (inactive)
20,CN1CCN(C(c2ccccc2)c2ccc(Cl)cc2)CC1 (stereo not given) [Chlorcyclizine hydrochloride],1 (inactive)

# Reference: the supplement of paper PMC12350171
